# Measured values as given in the OligoGym collection.
# Molecular target: OLFML2A
# Experiment: pooled miR-30 sensor sort-seq; sequence = guide strand
# Conditions: shRNA
# Note: reference of the scale not given here.
row,Sequence,sensor-assay potency score (higher = more potent)
1,TAGCTTGTACATGTTACTCCAG,-0.555
2,TTTCCATAGTAGTAGTTGGTGA,-0.818
3,TTGTAGTAGGTGAAGCCCCGGA,-0.647
4,TTGTAGTCGATCTGGGTGGTGT,-0.246

# Molecular target: OLIG1
# Experiment: as above
# Conditions: shRNA
row,Sequence,sensor-assay potency score (higher = more potent)
1,TACCTATTTTAGTAAATCGGGA,-0.985
2,TTGGTTTTCGTTTTTAAGCAAG,-1.05
3,TACAGCTCTCCAAACAGCTGGT,-0.013
4,TTAACGTCTGTAACAAATCGAA,-0.686
5,TTTAAGAGCGAAAACTCTCTGC,-0.0663
6,TAACGTCTGTAACAAATCGAAA,-1.41
7,TTGTTGATTCTGTACACCGTCA,-0.445
8,TAGTAAATCGGGAACACTGGAT,-0.186
9,TATGTAGCTCTTCAACTGCAAG,-1.7
10,TTACCTATTTTAGTAAATCGGG,-0.775
11,TTGCTTTCTAAGAAACCCCCAG,-0.585
12,TCGGCTACTACCAACAACCAAA,-1.38

# Molecular target: OMD
# Experiment: as above
# Conditions: shRNA
row,Sequence,sensor-assay potency score (higher = more potent)
1,TTCATTGTAACCAAGAAGGAGT,-0.273
2,TATAGGTTTTGTGAAGTCGTAA,-0.621
3,TTTGTCGAAGTATTTTTCGGGT,-0.262
4,TTTGTTGTGTCCAACACTGAGT,-0.557
5,TATTTCATTATTTTGTAGGTAT,0.614
6,TTAGTTGTATTGTTTGACCATT,-0.906
7,TTAAATTCAATTCTGATCTTAT,-0.256
8,TAGTGCTTCGTTGTTCACCATA,-1.2
9,TTGTAGTAGATTTGGAAGCTTA,-0.257
10,TTGGTCATAGTCTTCATCCCAC,-0.0587
11,TTGTGTGACATTCTTAGAGTAT,-0.365
12,TTTGAGTAAGTTCTAATCCTAT,-0.412

# Molecular target: OPRK1
# Experiment: as above
# Conditions: shRNA
row,Sequence,sensor-assay potency score (higher = more potent)
1,ATGACATCGACGTCTTCCCTGA,-0.669
2,TATCTTGCACAGCACATCCCCA,-0.82
3,TTACTATCTTGCACAGCACATC,-1.6
4,TTTCGGACTCTGCTAGTGCTCT,-0.953
5,TAGCTGGAGAGAGCAGCTGTGC,-1.45
6,TATCGGATGATCACGAACATGA,-0.746
7,TTGCTGTCTTCATCTTTGTGTA,-0.644
8,ATCACGAACATGACCAGCGAGT,-1.24
9,AATAGCTGGAGAGAGCAGCTGT,0.381
10,TTCATGAAGAGGTCCCACCAGG,-0.714
11,TTGGTTGCTGTCTTCATCTTTG,-0.766
12,TTGTAGTAACTAAAGCATCTGC,-0.405
